The record followed here is PubChem BioAssay (EPA / NIEHS).

Read-out in assay [1]: Transforming growth factor beta 1 (TGFb1), TGFB1 (gene 7040)
The experiment in a line: BSK_KF3CT_TGFb1: BioMAP Diversity Plus: KF3CT Assay for Transforming growth factor beta 1 (TGFb1) Biomarker Activity (AID 2283072). The settings on record: primary human keratinocytes with fibroblasts; actives raise or lower the signal. The method, boiled down:
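Human keratinocyte plus foreskin fibroblast primary co-culture, dosed with chemical for 24 h. TGF-b1 quantified by ELISA. Activity fitted bidirectionally against DMSO negative control as baseline.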

Read-out in assay [2]: C-C motif chemokine 2 (Homo sapiens) (UniProt P13500)
Kind of assay: BSK_KF3CT_MCP1: BioMAP Diversity Plus: KF3CT Assay for Monocyte Chemoattractant Protein 1 (MCP1/CCL2) Biomarker Activity (AID 2283073). The settings on record: primary human keratinocytes with fibroblasts; actives raise or lower the signal. The method, boiled down:
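Biomarker MCP-1 is measured by ELISA in primary human keratinocytes co-cultured with foreskin fibroblasts, 24 h after chemical treatment; DMSO serves as the negative control and activity baseline.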

Read-out in assay [3]: Matrix Metallopeptidase 9 (MMP9), MMP9 (gene 4318)
Kind of assay: BSK_KF3CT_MMP9: BioMAP Diversity Plus: KF3CT Assay for Matrix Metallopeptidase 9 (MMP9) Biomarker Activity (AID 2283074). The settings on record: primary human keratinocytes with fibroblasts; actives raise or lower the signal. The method, boiled down: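 Human keratinocyte and foreskin fibroblast co-culture exposed to chemicals for 24 h; MMP9 biomarker measured by ELISA, bidirectional fitting relative to DMSO; cytotoxicity tracked by SRB total protein staining in parallel cultures.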

Read-out in assay [4]: urokinase plasminogen activator (uPA), PLAU (gene 5328)
Kind of assay: BSK_KF3CT_uPA: BioMAP Diversity Plus: KF3CT Assay for urokinase plasminogen activator (uPA) Biomarker Activity (AID 2283075). The settings on record: primary human keratinocytes with fibroblasts; actives raise or lower the signal. An outline of the steps:
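Primary human keratinocyte/foreskin fibroblast co-culture exposed to chemical; uPA measured by ELISA at 24 h. Bidirectional fit versus DMSO, with parallel SRB total-protein staining for cytotoxicity.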

Read-out in assay [5]: CD40, CD40 (gene 958)
The experiment in a line: BSK_LPS_CD40: BioMAP Diversity Plus: LPS Assay for CD40 Biomarker Activity (AID 2283076). The settings on record: primary human HUVEC with PBMC; actives raise or lower the signal. An outline of the steps:
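Using a multiplexed primary human co-culture (umbilical vein endothelium plus PBMC), CD40 was read by ELISA 24 h after dosing, with cytotoxicity tracked by sulforhodamine B staining of parallel cultures and activity fitted bidirectionally versus DMSO.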

Read-out in assay [6]: E-selectin (Homo sapiens) (UniProt P16581)
The experiment in a line: BSK_LPS_Eselectin: BioMAP Diversity Plus: LPS Assay for Eselectin Biomarker Activity (AID 2283077). The settings on record: primary human HUVEC with PBMC; actives raise or lower the signal. The method, boiled down:
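Dose chemical onto LPS-driven HUVEC/PBMC co-culture; after 24 h, run ELISA for E-selectin; fit up- and down-going responses relative to DMSO control.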

Read-out in assay [7]: Interleukin-8 (IL8), CXCL8 (gene 3576)
Kind of assay: BSK_LPS_IL8: BioMAP Diversity Plus: LPS Assay for Interleukin-8 (IL8) Biomarker Activity (AID 2283078). The settings on record: primary human HUVEC with PBMC; actives raise or lower the signal. An outline of the steps: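 In this LPS system, chemical-treated human umbilical vein endothelium/PBMC co-cultures were harvested at 24 h for IL-8 ELISA.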

A short description of assay [8]: BSK_LPS_SRB: Viability Assessment in the BioMAP Diversity Plus: LPS Assay (AID 2283079).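 Further: total protein by sulforhodamine B absorbance as a cytotoxicity measure; measured one day after compound addition; fitted in both directions against DMSO so loss or gain of signal counts.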 The settings on record: primary human HUVEC with PBMC. An outline of the steps:
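Cytotoxicity endpoint in human endothelial–PBMC co-culture: 24 h exposure, then SRB (0.1%) staining, 560 nm read.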

Read-out in assay [9]: Interleukin-1 alpha (IL1a), IL1A (gene 3552)
The experiment in a line: BSK_LPS_IL1a: BioMAP Diversity Plus: LPS Assay for Interleukin-1 alpha (IL1a) Biomarker Activity (AID 2283080). The settings on record: primary human HUVEC with PBMC; actives raise or lower the signal. An outline of the steps:
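Primary human HUVEC and PBMC co-culture stimulated with LPS is dosed and harvested at 24 h. Both increases and decreases in ELISA-measured IL-1a are scored relative to DMSO.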

Read-out in assay [10]: Monocyte Chemoattractant Protein-1 (MCP1), CCL2 (gene 6347)
Kind of assay: BSK_LPS_MCP1: BioMAP Diversity Plus: LPS Assay for Monocyte Chemoattractant Protein-1 (MCP1) Biomarker Activity (AID 2283081). The settings on record: primary human HUVEC with PBMC; actives raise or lower the signal. The method, boiled down: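 Values derive from bidirectional fitting against DMSO of ELISA-measured MCP-1 in a human primary endothelial and mononuclear cell co-culture, 24 h after chemical addition under LPS activation.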

A short description of assay [11]: BSK_LPS_PGE2: BioMAP Diversity Plus: LPS Assay for Prostaglandin E2 (PGE2) Biomarker Activity (AID 2283082). The settings on record: primary human HUVEC with PBMC; actives raise or lower the signal. The method, boiled down: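 HUVEC plus PBMC co-culture stimulated with LPS; secreted PGE2 quantified by ELISA 24 h after chemical dosing. Activity fitted bidirectionally against DMSO as negative control and baseline; parallel SRB total-protein staining served as cytotoxicity check.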

Read-out in assay [12]: Macrophage colony-stimulating factor (MCSF), CSF1 (gene 1435)
Kind of assay: BSK_LPS_MCSF: BioMAP Diversity Plus: LPS Assay for Macrophage colony-stimulating factor (MCSF) Biomarker Activity (AID 2283083). The settings on record: primary human HUVEC with PBMC; actives raise or lower the signal. The method, boiled down:
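Bidirectional fit versus DMSO of ELISA-measured M-CSF in co-cultured human umbilical vein endothelial cells and PBMC, sampled 24 h after dosing.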

Read-out in assay [13]: Tissue Factor, F3 (gene 2152)
The experiment in a line: BSK_LPS_TissueFactor: BioMAP Diversity Plus: LPS Assay for Tissue Factor Biomarker Activity (AID 2283084). The settings on record: primary human HUVEC with PBMC; actives raise or lower the signal. The method, boiled down:
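Read-out: CD142 ELISA, 24 h. System: LPS-driven human endothelial/PBMC co-culture. Analysis: up- or down-signal fitted against DMSO.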

Read-out in assay [14]: Vascular cell adhesion molecule 1 (VCAM1), VCAM1 (gene 7412)
The experiment in a line: BSK_LPS_VCAM1: BioMAP Diversity Plus: LPS Assay for Vascular cell adhesion molecule 1 (VCAM1) Biomarker Activity (AID 2283086). The settings on record: primary human HUVEC with PBMC; actives raise or lower the signal. The method, boiled down: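 Human umbilical vein endothelial cells co-cultured with peripheral blood mononuclear cells under LPS stimulation were exposed to test chemical for 24 h. VCAM-1 levels were then measured by ELISA, with bidirectional curve fitting relative to DMSO as negative control and baseline.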

Read-out in assay [15]: CD38, CD38 (gene 952)
The experiment in a line: BSK_SAg_CD38: BioMAP Diversity Plus: SAg Assay for CD38 Biomarker Activity (AID 2283087). The settings on record: primary human HUVEC with PBMC; actives raise or lower the signal. The method, boiled down: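 Fluorescence ELISA of cell-surface CD38 served as the read-out, with either increase or decrease fitted against DMSO controls. Cells were a human umbilical vein endothelium plus PBMC co-culture under SEB/TSST-1 stimulation, measured 24 h after dosing.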

Read-out in assay [16]: CD40, CD40 (gene 958)
The experiment in a line: BSK_SAg_CD40: BioMAP Diversity Plus: SAg Assay for CD40 Biomarker Activity (AID 2283088). The settings on record: primary human HUVEC with PBMC; actives raise or lower the signal. An outline of the steps: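 Endpoint derived by fitting increases or decreases versus DMSO controls. CD40 is detected by fluorescence ELISA in a human vascular co-culture of endothelium and PBMC at 24 h.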

Read-out in assay [17]: CD69, CD69 (gene 969)
Kind of assay: BSK_SAg_CD69: BioMAP Diversity Plus: SAg Assay for CD69 Biomarker Activity (AID 2283089). The settings on record: primary human HUVEC with PBMC; actives raise or lower the signal. The method, boiled down: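 Endothelial/PBMC co-culture; chemical added; 24 h incubation; CD69 ELISA with fluorescence detection; bidirectional fit vs DMSO.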

Read-out in assay [18]: E-selectin (Homo sapiens) (UniProt P16581)
Kind of assay: BSK_SAg_Eselectin: BioMAP Diversity Plus: SAg Assay for Eselectin Biomarker Activity (AID 2283091). The settings on record: primary human HUVEC with PBMC; actives raise or lower the signal. The method, boiled down:
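Endpoint values derive from bidirectional fitting relative to DMSO, using ELISA-measured E-selectin in a human vascular co-culture (umbilical vein endothelium plus PBMC) sampled 24 h after dosing.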

Read-out in assay [19]: Tumor necrosis factor (Homo sapiens) (UniProt P01375)
The experiment in a line: BSK_LPS_TNFa: BioMAP Diversity Plus: LPS Assay for Tumour Necrosis Factor alpha (TNFa) Biomarker Activity (AID 2283085). The settings on record: primary human HUVEC with PBMC; actives raise or lower the signal. The method, boiled down: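 Human umbilical vein endothelial cells co-cultured with PBMC were exposed to test chemical and TNFa measured by ELISA 24 h after dosing. Bidirectional curve fitting was done relative to DMSO as negative control and baseline.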

Read-out in assay [20]: Monocyte Chemoattractant Protein-1 (MCP1), CCL2 (gene 6347)
Kind of assay: BSK_SAg_MCP1: BioMAP Diversity Plus: SAg Assay for Monocyte Chemoattractant Protein-1 (MCP1) Biomarker Activity (AID 2283090). The settings on record: primary human HUVEC with PBMC; actives raise or lower the signal. An outline of the steps: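 MCP-1 levels in the endothelial–PBMC SAg co-culture were quantified by ELISA at 24 h post-dosing; both increases and decreases versus DMSO scored. Cytotoxicity monitored by SRB total protein in parallel cultures.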

Calls of active or inactive are those of the source. How the source made its calls: active means hit-call score of the fitted dose curve at least 0.9, where 1 is the maximum; inactive means score below 0.9.

Sequence of Tumor necrosis factor (Homo sapiens) (P01375 whole entry, looked up): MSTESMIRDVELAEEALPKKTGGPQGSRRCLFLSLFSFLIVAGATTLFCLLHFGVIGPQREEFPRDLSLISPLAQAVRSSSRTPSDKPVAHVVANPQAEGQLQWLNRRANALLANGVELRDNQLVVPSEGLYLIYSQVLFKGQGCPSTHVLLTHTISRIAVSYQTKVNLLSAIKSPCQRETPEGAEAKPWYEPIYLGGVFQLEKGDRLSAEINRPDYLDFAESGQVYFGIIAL
Sequence of E-selectin (Homo sapiens) (P16581 whole entry, looked up): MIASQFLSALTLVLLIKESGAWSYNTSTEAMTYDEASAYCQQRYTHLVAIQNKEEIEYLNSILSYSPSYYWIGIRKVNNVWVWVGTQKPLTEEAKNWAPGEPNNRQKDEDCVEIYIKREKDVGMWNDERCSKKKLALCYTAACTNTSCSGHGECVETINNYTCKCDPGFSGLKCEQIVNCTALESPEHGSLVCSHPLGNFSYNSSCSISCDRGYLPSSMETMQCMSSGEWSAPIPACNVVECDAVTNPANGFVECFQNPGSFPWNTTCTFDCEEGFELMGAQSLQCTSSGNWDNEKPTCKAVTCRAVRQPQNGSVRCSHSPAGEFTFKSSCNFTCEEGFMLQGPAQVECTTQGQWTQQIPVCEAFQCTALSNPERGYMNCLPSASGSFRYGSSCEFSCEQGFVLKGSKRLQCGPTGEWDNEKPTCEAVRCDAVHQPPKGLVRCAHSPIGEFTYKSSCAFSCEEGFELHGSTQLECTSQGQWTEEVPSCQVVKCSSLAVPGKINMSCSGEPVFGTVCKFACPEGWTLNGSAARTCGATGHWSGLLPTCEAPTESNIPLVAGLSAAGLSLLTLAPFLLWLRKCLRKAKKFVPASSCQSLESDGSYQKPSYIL

For `COc1cc(S(=O)(=O)O)c(C)cc1N=Nc1c(O)ccc2cc(S(=O)(=O)O)ccc12`, the outcome in [1], in assay [2], in assay [3], in assay [4], in assay [5] and in [6] was inactive. Further, the outcome in assay [7], in assay [8], in assay [9], in [10], in assay [11] and in assay [12] was inactive. For the same molecule, the result in assay [13], in [14], in assay [15], in [16], in assay [17] and in assay [18] was inactive.

Take `CCNc1cccc(C)c1`: the result in [1], in assay [2], in [3], in assay [4], in [5] and in assay [6] was inactive. In addition, the result in assay [7], in assay [8], in assay [9], in assay [10], in assay [11] and in assay [13] was inactive. The outcome in [19], in assay [14], in assay [15], in assay [16], in assay [17] and in assay [20] was inactive. Besides, in assay [18], the result was inactive.

With `COc1ccc2c(c1)c(CC(=O)O)c(C)n2C(=O)c1ccc(Cl)cc1`, the outcome in [1], in assay [2], in [3], in assay [4], in assay [5] and in assay [6] was inactive. The outcome in assay [7], in assay [8], in assay [9], in assay [10], in assay [12] and in assay [13] was inactive. Besides, the outcome in [19], in assay [14], in [15], in assay [16], in assay [17] and in assay [18] was inactive. Also, in assay [11], the AC50 (as a rule, the concentration at which the activity in the assay is half-maximal) was 148 nM (active).

For `Cc1ccc(C)c(O)c1C`, the result in [1], in assay [2], in [3], in assay [4], in [5] and in assay [6] was inactive. The result in assay [7], in [8], in [9], in [10], in assay [13] and in assay [19] was inactive. Besides, the result in assay [14], in [15], in [16], in assay [17] and in [18] was inactive. In assay [11], the AC50 is 795 nM (active).

On to `CC(C)c1ccc(C(=O)N=C(N)N)cc1S(C)(=O)=O`, for which the outcome in assay [1], in [2], in assay [3], in assay [4], in assay [5] and in [6] was inactive. Further, the outcome in assay [7], in assay [8], in assay [9], in [10], in assay [11] and in [12] was inactive. In addition, the outcome in assay [13], in assay [19], in assay [14], in [15], in assay [16] and in assay [17] was inactive. Besides, the outcome in assay [20] and in assay [18] was inactive.

Consider `Cc1cc(=O)[nH]c(=S)[nH]1`, for which the outcome in [1], in assay [2], in [3], in [4], in assay [5] and in assay [6] was inactive. For the same molecule, the outcome in assay [7], in assay [8], in assay [9], in [10], in assay [11] and in assay [13] was inactive. In addition, the outcome in assay [14], in [15], in assay [16], in [17], in [20] and in assay [18] was inactive.

Regarding `CCOC(=O)C(C)(C)Oc1ccc(Cl)cc1`, the result in [1], in [2], in assay [3], in assay [4], in [5] and in [6] was inactive. Moreover, the result in assay [7], in [8], in assay [9], in [10], in assay [11] and in assay [12] was inactive. Also, the outcome in assay [13], in assay [14], in assay [15], in assay [16], in [17] and in assay [18] was inactive.
